Experimental data taken from the OligoGym collection.

Target: BCL7A
Assay: pooled miR-30 sensor sort-seq; sequence = guide strand
Details: shRNA
Further: reference of the scale not given here.

Row | Sequence | sensor-assay potency score (higher = more potent)
1 | TTGTGGAATGTGTAGCCGCAGC | -1.01
2 | TTGATATCATCTTTGGCCCGGC | -0.0024
3 | TTCAGGAACATTTTGATTCTTC | -0.0367
4 | TATCGTTACATAGAGAAGTGGG | 0.305
5 | TAGTAGTTCTGTTCGCACCCAA | 0.392
6 | TTTCTCTGAGCTGTTCATCGAA | -0.326
7 | TAGGGATGTGTCACCAACGGTC | -0.791
8 | TACAGCAGCAACACAAATGGAA | -0.286
9 | TTAGAAAATGGAATCCAGCAGA | -0.0728
10 | TTCTCTGAGCTGTTCATCGAAT | -0.798
11 | TTTAAGACAGAAACCTTTCGGC | 0.668
12 | TTGTTTTTGTCATCAACCTTGG | -0.192
13 | ATAATGAACATTCCAAACCATG | -1.57
14 | TACTGCTGTACAACACACCAAA | -0.883
15 | TTCATCGAATGTTCCATCGAGG | -0.362
16 | TAACACACAACTCAAAGGGAGT | -1.29
17 | TTTTGCAGTCTTGTCATTCTGC | 0.59
18 | TGAGCCACACTTCTCGTCCTTG | -0.721
19 | ATTCTGACCACTGCGATCCTGC | -0.637
20 | TTGAAATTCAGGAACATTTTGA | -0.466

Target: BDH2
Assay: as above
Details: shRNA

Row | Sequence | sensor-assay potency score (higher = more potent)
21 | TTACATAAGCAGATTCATCAGA | 0.11
22 | TTCTTTCTTGTAGAGATGGCGT | -0.55
23 | TTGGTTGTGCTGTACACACATC | -1.05
24 | TTGGACTCATTAATGTCTGTGG | -0.0604
25 | AAACTGATCAATTTGTTTCTTC | 0.524
26 | TTCCATGATGGACAAAACCAGC | -1.2
27 | TTCACAACTCCTTTGACGCTGG | 0.0987
28 | TTTGTTTCTTCTTTGTGACATC | -0.953
29 | TTGATCATCAGGTACATGCTGC | 0.603
30 | TTAAAGAGAACATCAAGTCTCT | 0.782
31 | TAATATTGCCAGATTTCTGAGC | -0.452
32 | TATTGCCAGATTTCTGAGCAAG | -1.16

Target: BEST2
Assay: as above
Details: shRNA

Row | Sequence | sensor-assay potency score (higher = more potent)
33 | TTCAGGTTTTCAAACTTCTTGC | -0.208
34 | AAGCGCTTGAACACCGCGGTGC | 0.183
35 | TAAATCACAAGCTTCTCGAAGT | -0.564
36 | AACTTCTTGCGCTCCTCGCGGG | -0.5
37 | ATACATCTCGTCCACTGCCAGC | -1.42
38 | TAGTGAAAGAGCATTCCACATT | -0.946
39 | TACGCTAATCCAGTCATAGTGA | -0.195
40 | ATAAATCACAAGCTTCTCGAAG | -0.809
